The results in this text go back to PubChem BioAssay AID596 (National Center for Advancing Translational Sciences (NCATS), 2007).

Molecules are shown by their SMILES. Screen size: about 71,000 compounds; about 1,400 (2%) were called active. About 3% were inconclusive and are not listed. Calls come from the whole dose curve; as a rule, active = well fitted curve in the direction sought with a large enough effect; inconclusive = small, poorly fitted or top-dose-only effect; inactive = no such curve, though single readings can be large or run the other way. The list comes from a sample in which actives are over-represented; it also holds similar structures and randomly drawn compounds. A call without a number means that no potency is given here. Non-standard residues stand in square brackets, D forms with d. Residues, ends and D or L forms follow the SMILES beside them. ξ: configuration not given here. ξV = CC(C)C(N)C(=O)O
Potency is the fitted concentration of half-maximal effect.

This test deals with Microtubule-associated protein tau (Homo sapiens) (UniProt P10636). In words: qHTS Assay for Tau Filament Binding.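 Note: actives lower thioflavin S fluorescence by blocking filaments or displacing dye.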 The settings on record: recombinant tau filaments, thioflavin S fluorescence, 15 h, filaments grown with octadecylsulfate alongside compound; series mostly up to 57.1 µM. The gist of the method: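 Assay mix: 1 uM His-tagged tau, 30 uM sodium octadecylsulfate, thioflavine S dye in HEPES/NaCl/DTT buffer. Compound is added prior to the inducer. Fluorescence after 15 h at 37 C.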
Sequence of Microtubule-associated protein tau (Homo sapiens) (P10636 whole entry, looked up): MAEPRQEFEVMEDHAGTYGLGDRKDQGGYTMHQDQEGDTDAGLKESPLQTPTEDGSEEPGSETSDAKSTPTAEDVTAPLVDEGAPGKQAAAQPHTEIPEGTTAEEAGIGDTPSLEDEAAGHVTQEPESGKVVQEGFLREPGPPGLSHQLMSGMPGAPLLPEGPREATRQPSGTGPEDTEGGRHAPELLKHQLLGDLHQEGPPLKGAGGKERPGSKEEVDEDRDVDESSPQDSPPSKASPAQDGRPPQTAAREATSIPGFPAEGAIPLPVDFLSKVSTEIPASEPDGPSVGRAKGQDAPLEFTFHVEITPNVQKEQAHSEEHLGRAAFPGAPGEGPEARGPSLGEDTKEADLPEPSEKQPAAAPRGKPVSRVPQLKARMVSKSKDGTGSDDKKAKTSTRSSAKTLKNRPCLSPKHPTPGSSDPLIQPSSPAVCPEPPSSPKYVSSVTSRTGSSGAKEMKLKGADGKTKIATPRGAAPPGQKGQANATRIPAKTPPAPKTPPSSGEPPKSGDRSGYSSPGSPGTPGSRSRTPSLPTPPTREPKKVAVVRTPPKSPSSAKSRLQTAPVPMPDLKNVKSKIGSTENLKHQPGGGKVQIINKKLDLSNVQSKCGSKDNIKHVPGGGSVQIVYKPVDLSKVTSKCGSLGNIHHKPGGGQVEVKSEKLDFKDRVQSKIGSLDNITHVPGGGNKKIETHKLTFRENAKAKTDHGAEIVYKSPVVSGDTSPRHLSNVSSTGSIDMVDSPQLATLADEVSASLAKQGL
Take `C=CCOC(=O)c1ccccc1C(=O)OCC=C`: the Potency result is “inactive”.
As for `COCCn1c(=O)c(CCc2ccccc2)nc2cnc(N3CCNCC3)nc21`, the Potency entry was “inactive”.
For the compound `Cc1cccc(Br)c1`, the Potency entry is “inactive”.
`CC(=O)N1[C@H](C)C=C[C@]1(Cc1ccccc1)C(=O)NCc1ccccn1`: the Potency entry was “inactive”.
Same read-out and setting: in the case of `CC/C=C/C/C=C/C/C=C/CCCCCCCC(=O)OCC` it was “inactive”; in that of `O=NO`, “inactive”.
For `CC(=O)N1CCN(c2ccc(NCc3ccc(C(C)C)cc3)cc2)CC1`, the Potency was 25.1 µM (active).
As to `COCCn1c(=O)c(-c2cc(F)cc(F)c2)nc2cncnc21`, the Potency entry is “inactive”.
The same measure, in the same setting: in the case of `Cc1ccc(NC(=O)c2cc(-c3ccc(C)o3)nc3ccccc23)nc1` it was 10 µM (active).
`CC(=O)Nc1cccc(Oc2cc(C#N)c(C#N)cc2N2CCOCC2)c1`: the Potency entry is “inactive”.
For `CCc1c(C)n([O-])c2c([n+]1=O)CCCCC2`, the Potency result was “inactive”.
On the same count and under the same terms, in the case of `Cc1ccc(-n2c(N)c(C(=O)N3CCOCC3)sc2=S)c(C)c1` it was “inactive”.
Regarding `Cc1c(C(=O)OCC(=O)N(CCC#N)c2ccccc2)oc2c1ccc1ccccc12`, the Potency result was “inactive”.
On the same count and under the same terms, in the case of `CCCC(Cl)CCCC(Cl)CCC(Cl)CCC(Cl)CCC(Cl)CCCC(Cl)CCC` (centres undefined) it was “inactive”.
Still for that read-out and setting: in the case of `O=C(c1csnn1)N1CCC2(CC1)CN(c1ncccn1)C2` it was “inactive”; in that of `CC(=O)c1cccc(S(=O)(=O)N2CCC(n3nnc4cc(F)ccc43)CC2)c1`, “inactive”; in that of `CC(C)(C)[Si](OCC[C@@H]1C[C@@]1(C)[C@@H](NP(=O)(c1ccccc1)c1ccccc1)c1ccccc1)(c1ccccc1)c1ccccc1`, “inactive”.
In the case of `O=c1cc(-c2ccc(O)c(O)c2)oc2cccc(O)c12`, the Potency was 39.8 µM (active).
In the case of `C#CCCCCCCCCCCCCCCCC(=O)O`, the Potency is 31.6 µM (active).
As for `CCNc1ncc2ncc(=O)n(CCc3ccccc3)c2n1`, the Potency entry is “inactive”.
As for `CC(C)CSC[C@@H]1O[C@H](n2cnc3c(N)nccc32)[C@H](O)[C@@H]1O`, the activity change, negative = inhibition is -0.6% [at 11.4 µM] (inactive).
As to `COc1ccc(CCNC(=O)CCCCn2c(=O)[nH]c3ccccc3c2=O)cc1OC`, the Potency result was “inactive”.
As for `C=CC(=O)OCCOCCOCCOCCOC(=O)C=C`, the Potency entry was “inactive”.
The same measure, in the same setting: in the case of `CN1CCN(c2ncc3nc(-c4ccc(Cl)cc4)c(=O)n(-c4ccccc4)c3n2)CC1` it was “inactive”; in that of `Clc1cccc(-c2nc3nc4ccccc4nc3n2Cc2ccco2)c1`, 15.8 µM (active); in that of `Cc1ccc(C)n1C(Cc1ccccc1)C(=O)O` (centres undefined), “inactive”.
Regarding `COCC(C)NC(=O)c1ccc(Cl)c(Cl)c1` (centres undefined), the Potency entry is “inactive”.
Turning to `CCOc1cc(NC(=O)c2ccco2)c(OCC)cc1NC(=O)COc1ccccc1`, the Potency entry is “inactive”.
In the case of `C/C(CC(O)(/C=N/O)c1ccccc1)=N\O` (centres undefined), the Potency entry was “inactive”.
Turning to `O=C1CCCc2c1[nH]c1ccc(Br)cc21`, the Potency entry was “inactive”.
`O=C(NCCN1CCOCC1)[C@H](Cc1ccccc1)N1C(=O)c2ccccc2C1=O`: the Potency result is “inactive”.
Take `CC(C)CO`: the Potency entry was “inactive”.
Consider `COC(=O)c1cnn2c(C(F)(F)F)cc(-c3ccco3)nc12`, for which the Potency is 15.8 µM (active).
In the case of `CN(C(=O)COc1nnc(-c2cccs2)c(-c2cccs2)n1)c1ccccc1`, the Potency is 25.1 µM (active).
Still for that read-out and setting: in the case of `CC1CC(c2ccccc2)n2nc(NC(=O)c3cccs3)nc2N1` (centres undefined) it was “inactive”; in that of `COC(=O)[C@@]1(Cc2ccc(OC)cc2)[C@H]2c3cc(C(=O)N4CCCC4)n(Cc4ccc(C(F)(F)F)nc4)c3C[C@H]2CN1C(=O)c1ccccc1`, “inactive”.
Regarding `N=C(CC(=O)Nc1ccccn1)c1ccccc1`, the activity change, negative = inhibition is -2.3% [at 11.4 µM] (inactive).
Consider `Cc1ccc2oc(=O)ccc2c1`, for which the Potency result is “inactive”.
Turning to `CCNc1ncc2ncc(=O)n(Cc3cccc(OC)c3)c2n1`, the Potency result is “inactive”.
Take `COC(=O)c1ccc(CN(c2ccccc2OC)S(=O)(=O)c2cccs2)o1`: the Potency entry is “inactive”.
On the same count and under the same terms, in the case of `CCCCCCCCCCCC(=O)O` it was “inactive”; in that of `COc1ccc(COC(=O)c2n[nH]c3ccccc23)cc1F`, “inactive”; in that of `Cc1ccc(Cn2c(C)nc3c(c2=O)c2nc4ccccc4nc2n3Cc2ccco2)cc1`, 25.1 µM (active).
For the compound `CCCCNC(=O)c1ccccc1NC(=O)c1ccccc1N(C)S(C)(=O)=O`, the Potency result was “inactive”.
Turning to `O=C(O)CCCCC(=O)O`, the Potency entry was “inactive”.
In the case of `Cc1ccc(Nc2cc(=O)n(C3CCCCC3)c(=O)[nH]2)cc1C`, the Potency result is “inactive”.
With `COc1cccc(Cn2c(=O)cnc3cncnc32)c1`, the Potency entry is “inactive”.
Same read-out and setting: in the case of `COc1ccc(N=Cc2c(O)[nH]c3ccccc23)cc1OC` it was 12.6 µM (active); in that of `CC(=O)NC(C(=O)NCC(N)=O)C(C)C` (centres undefined) (Ac-[ξV]-Gly-NH2), “inactive”; in that of `CCC[C@@H]1C[C@@]1(CCC)[C@@H](NC(=O)c1ccccc1)c1ccc(C(=O)OC)cc1`, “inactive”.
`CCCCC(CC)CN` (centres undefined): the Potency result is “inactive”.
On to `O=C(OC1CCOC1=O)c1ccc(-c2nc3ccccc3s2)s1` (centres undefined), for which the Potency entry is “inactive”.
On to `CCOc1cc(C(=S)N2CCOCC2)ccc1O`, for which the Potency entry is “inactive”.
Regarding `COc1ccc(N)c(OC)c1`, the Potency entry is “inactive”.
As for `CNc1ncnc2ccc(-c3cccc(NS(C)(=O)=O)c3)cc12`, the Potency result was “inactive”.
On the same count and under the same terms, in the case of `CCc1c(C)nc2ncnn2c1N1CCC(C(=O)NCc2ccc3c(c2)OCO3)CC1` it was “inactive”.
With `Cc1ccc(/C(=C/CN2CCCC2)c2ccccn2)cc1`, the Potency result was “inactive”.
Same read-out and setting: in the case of `CCOc1ccc(NCCC(=O)c2ccc3c(c2)OCO3)cc1` it was 25.1 µM (active).
As to `Cc1nn2c3cc(N4CCOCC4)ccc3nc2c2ccccc12`, the Potency was 12.6 µM (active).
